From the supplement of paper PMC11732987, “Enantioselective OTUD7B fragment discovery through chemoproteomics screening and high-throughput optimisation” (Communications Chemistry, 2025)

How the values were obtained:
Assay in all cases: log2 ratio of Biotin-Ahx-Ub-VS probe labelling (fragment/DMSO); higher = less target engagement (more negative = stronger competition), active = hit call of the paper (q ≤ 0.05, log2 ratio ≤ -1)
Settings in all cases: compound concentration: 200 uM; treatment time: 3 h
USP42 = target: T1, USP42 (UniProt Q9H9J4)
T1 sequence (whole entry): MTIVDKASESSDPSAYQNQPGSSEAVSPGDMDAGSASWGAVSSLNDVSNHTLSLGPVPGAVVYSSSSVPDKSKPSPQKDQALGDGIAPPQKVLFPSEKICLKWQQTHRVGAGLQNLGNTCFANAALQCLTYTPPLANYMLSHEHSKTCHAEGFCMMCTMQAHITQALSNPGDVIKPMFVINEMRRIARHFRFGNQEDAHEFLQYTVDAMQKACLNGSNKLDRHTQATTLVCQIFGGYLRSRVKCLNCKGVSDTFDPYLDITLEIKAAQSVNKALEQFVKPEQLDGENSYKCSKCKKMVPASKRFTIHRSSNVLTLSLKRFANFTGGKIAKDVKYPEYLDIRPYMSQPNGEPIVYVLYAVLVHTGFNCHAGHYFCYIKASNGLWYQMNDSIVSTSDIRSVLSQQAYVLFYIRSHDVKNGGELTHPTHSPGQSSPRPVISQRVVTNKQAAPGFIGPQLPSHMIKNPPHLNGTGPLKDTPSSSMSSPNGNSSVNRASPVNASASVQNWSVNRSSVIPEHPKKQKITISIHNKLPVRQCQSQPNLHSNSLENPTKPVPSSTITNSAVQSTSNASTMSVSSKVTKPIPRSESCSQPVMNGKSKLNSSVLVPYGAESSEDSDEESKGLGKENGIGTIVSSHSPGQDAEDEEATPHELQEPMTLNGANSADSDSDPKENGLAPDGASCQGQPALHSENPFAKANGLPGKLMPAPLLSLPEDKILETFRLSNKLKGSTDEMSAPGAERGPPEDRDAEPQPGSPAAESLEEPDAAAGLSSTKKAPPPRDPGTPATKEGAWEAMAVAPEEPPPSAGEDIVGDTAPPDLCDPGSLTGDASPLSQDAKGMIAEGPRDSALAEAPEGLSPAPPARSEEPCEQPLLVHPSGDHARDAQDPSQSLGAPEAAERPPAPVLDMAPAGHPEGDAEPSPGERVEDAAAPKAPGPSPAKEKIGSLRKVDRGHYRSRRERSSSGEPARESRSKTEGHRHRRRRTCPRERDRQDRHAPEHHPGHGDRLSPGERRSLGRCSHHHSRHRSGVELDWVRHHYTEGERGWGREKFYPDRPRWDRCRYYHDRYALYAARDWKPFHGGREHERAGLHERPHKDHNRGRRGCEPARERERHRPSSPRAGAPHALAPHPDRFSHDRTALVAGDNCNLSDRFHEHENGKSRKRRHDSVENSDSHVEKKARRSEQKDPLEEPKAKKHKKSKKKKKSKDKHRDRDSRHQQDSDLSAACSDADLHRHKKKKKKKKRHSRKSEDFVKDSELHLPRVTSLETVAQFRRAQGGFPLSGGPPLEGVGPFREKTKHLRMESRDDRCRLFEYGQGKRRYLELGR
Method in brief: (§1)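 Fragment (200 µM) or vehicle was incubated for 3 h with triplicate HEK293T lysate samples of 495 µg, which were then treated with Biotin-Ahx-Ub-VS at 0.5 µM final for 1 h. Labelled DUBs were enriched on NeutrAvidin, digested with LysC and trypsin, and analysed by diaPASEF LC-MS/MS. Values are average log2 fragment/vehicle ratios from an unpaired t-test on global-median-normalised Spectronaut label-free quantities, using proteins with ≥2 unique peptides.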

USP46 = USP46 (UniProt P62068)
Method in brief: as §1

USP47 = target: T2, USP47 (UniProt Q96K76)
T2 sequence (whole entry): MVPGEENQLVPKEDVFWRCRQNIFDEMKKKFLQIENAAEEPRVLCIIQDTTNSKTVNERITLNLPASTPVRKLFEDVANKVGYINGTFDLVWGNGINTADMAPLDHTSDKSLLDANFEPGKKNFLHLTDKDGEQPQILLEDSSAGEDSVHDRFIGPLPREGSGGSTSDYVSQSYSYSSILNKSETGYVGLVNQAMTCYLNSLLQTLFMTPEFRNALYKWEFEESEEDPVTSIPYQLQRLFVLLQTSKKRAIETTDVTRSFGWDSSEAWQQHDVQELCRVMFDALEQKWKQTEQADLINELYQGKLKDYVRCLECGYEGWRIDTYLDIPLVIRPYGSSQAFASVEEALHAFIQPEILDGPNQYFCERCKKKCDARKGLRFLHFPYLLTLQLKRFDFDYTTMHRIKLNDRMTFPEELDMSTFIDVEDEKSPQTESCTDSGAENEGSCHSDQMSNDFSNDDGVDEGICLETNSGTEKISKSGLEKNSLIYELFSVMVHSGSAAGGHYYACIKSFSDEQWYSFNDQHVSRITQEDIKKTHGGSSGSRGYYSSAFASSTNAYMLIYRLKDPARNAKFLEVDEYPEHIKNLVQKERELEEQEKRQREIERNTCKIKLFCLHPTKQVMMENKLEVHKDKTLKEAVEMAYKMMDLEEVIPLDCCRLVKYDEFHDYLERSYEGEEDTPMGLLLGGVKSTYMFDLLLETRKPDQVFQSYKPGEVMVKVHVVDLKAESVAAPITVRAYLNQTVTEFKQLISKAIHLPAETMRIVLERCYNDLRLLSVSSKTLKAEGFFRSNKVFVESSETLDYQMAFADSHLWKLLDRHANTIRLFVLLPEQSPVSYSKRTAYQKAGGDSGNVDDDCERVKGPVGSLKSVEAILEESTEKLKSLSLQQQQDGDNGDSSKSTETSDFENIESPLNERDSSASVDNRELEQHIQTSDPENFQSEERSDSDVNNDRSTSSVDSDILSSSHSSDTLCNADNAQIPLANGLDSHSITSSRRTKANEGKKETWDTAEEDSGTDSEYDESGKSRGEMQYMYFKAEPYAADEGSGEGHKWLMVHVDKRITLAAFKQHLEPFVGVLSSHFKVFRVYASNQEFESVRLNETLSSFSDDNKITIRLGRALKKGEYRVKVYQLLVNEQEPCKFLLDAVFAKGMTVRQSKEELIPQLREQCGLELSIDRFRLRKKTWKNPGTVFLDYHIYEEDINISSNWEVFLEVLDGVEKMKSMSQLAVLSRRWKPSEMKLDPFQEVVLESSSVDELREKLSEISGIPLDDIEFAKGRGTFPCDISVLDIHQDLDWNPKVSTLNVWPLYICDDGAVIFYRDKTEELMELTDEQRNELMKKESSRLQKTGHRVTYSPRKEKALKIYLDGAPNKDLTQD
Method in brief: as §1

USP48 = target: T3, USP48 (UniProt Q86UV5)
T3 sequence (whole entry): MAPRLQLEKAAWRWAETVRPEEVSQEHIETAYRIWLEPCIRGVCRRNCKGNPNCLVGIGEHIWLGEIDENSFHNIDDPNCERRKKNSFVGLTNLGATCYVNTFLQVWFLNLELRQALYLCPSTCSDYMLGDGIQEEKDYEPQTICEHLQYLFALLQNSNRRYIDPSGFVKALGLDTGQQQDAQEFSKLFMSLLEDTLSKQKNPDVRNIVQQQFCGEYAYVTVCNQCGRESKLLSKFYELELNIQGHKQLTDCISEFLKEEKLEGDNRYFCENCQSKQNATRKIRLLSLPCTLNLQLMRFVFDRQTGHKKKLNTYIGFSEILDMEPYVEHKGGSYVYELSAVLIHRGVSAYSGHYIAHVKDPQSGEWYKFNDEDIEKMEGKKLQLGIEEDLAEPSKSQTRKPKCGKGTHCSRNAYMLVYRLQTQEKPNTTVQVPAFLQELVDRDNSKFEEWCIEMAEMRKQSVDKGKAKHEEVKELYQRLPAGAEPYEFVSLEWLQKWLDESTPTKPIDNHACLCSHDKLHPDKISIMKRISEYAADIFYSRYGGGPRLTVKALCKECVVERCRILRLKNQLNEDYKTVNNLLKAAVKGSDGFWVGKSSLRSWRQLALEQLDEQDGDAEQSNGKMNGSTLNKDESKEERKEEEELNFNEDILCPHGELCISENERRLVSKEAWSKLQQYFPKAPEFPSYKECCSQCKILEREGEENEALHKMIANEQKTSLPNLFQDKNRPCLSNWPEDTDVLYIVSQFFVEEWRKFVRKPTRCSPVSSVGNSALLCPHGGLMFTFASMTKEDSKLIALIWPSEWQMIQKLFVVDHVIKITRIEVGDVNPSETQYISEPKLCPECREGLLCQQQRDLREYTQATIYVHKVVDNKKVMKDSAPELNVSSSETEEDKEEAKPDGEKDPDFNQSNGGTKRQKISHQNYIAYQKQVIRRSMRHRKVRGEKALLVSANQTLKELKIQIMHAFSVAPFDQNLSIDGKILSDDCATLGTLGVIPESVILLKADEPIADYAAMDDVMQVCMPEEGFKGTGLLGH
Method in brief: as §1

USP5 = target: T4, USP5 (UniProt P45974)
T4 sequence (whole entry): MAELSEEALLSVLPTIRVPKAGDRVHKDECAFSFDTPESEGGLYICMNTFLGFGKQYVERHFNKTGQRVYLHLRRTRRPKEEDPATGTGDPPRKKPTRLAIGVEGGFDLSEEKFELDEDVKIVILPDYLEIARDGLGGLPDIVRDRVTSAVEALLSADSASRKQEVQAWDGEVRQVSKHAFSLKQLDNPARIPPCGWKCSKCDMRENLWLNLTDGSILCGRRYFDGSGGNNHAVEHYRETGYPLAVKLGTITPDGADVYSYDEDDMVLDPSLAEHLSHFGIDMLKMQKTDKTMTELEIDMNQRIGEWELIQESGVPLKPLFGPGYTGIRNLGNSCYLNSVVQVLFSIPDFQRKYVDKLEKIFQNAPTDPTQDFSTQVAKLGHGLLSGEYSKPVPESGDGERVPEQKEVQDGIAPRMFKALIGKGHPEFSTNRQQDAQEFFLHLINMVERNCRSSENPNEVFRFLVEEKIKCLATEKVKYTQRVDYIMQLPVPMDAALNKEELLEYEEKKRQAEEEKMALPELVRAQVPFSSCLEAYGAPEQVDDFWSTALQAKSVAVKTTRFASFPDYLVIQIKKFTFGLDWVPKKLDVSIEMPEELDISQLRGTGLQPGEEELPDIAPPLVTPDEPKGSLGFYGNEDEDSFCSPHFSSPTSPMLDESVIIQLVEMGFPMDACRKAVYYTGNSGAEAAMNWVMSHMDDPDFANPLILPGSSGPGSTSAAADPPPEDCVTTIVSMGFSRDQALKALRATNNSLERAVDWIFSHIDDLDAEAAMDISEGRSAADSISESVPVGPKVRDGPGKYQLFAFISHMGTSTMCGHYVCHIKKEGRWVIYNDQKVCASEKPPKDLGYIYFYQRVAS
Method in brief: as §1

USP54 = USP54 (UniProt Q70EL1)
Method in brief: as §1

USP7 = USP7 (UniProt Q93009)
Method in brief: as §1

USP8 = target: T5, USP8 (UniProt P40818)
T5 sequence (whole entry): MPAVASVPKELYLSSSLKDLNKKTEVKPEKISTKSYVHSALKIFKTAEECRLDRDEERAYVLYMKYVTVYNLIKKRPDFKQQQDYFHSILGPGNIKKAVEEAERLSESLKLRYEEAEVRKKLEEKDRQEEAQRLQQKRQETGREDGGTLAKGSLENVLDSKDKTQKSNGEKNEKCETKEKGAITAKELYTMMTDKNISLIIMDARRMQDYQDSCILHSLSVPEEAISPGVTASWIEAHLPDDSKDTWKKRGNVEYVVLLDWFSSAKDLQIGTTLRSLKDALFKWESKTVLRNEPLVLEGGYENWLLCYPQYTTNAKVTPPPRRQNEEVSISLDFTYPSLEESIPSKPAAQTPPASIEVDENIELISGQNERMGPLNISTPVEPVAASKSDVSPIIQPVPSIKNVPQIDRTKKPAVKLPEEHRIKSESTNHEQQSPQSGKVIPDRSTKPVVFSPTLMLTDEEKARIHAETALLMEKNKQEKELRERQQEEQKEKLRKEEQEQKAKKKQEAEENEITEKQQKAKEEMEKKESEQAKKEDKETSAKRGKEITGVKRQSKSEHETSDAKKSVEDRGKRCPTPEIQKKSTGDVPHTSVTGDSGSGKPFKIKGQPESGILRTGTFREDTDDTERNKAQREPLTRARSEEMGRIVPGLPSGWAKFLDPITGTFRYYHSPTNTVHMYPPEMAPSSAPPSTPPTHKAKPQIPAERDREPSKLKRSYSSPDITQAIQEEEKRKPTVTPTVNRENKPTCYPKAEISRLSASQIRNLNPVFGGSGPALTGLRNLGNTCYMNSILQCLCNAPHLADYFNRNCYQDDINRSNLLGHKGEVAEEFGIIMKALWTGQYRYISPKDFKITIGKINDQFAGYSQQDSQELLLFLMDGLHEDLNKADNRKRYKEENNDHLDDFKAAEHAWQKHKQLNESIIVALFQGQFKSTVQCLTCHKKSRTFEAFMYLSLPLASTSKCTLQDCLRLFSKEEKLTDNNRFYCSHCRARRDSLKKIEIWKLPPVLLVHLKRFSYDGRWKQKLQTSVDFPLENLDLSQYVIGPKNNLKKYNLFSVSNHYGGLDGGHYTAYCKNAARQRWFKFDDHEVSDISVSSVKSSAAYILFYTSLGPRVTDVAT
Method in brief: as §1

USP9X = USP9X (UniProt Q93008)
Method in brief: as §1

UniProt O00487 = target: UniProt O00487
Method in brief: as §1

Measured: log2 ratio of Biotin-Ahx-Ub-VS probe labelling

Chain of USP46 (P62068 whole entry): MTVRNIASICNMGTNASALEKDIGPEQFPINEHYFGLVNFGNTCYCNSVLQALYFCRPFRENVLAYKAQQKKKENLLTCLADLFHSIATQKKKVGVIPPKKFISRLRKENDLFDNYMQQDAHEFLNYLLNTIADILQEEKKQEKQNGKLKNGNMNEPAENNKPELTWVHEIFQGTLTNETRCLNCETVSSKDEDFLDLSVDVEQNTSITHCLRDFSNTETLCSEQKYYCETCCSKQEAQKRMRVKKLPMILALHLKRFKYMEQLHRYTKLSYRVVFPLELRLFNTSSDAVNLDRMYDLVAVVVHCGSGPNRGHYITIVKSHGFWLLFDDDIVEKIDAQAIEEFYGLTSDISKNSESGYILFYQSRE
Chain of UniProt O00487 (O00487 whole entry): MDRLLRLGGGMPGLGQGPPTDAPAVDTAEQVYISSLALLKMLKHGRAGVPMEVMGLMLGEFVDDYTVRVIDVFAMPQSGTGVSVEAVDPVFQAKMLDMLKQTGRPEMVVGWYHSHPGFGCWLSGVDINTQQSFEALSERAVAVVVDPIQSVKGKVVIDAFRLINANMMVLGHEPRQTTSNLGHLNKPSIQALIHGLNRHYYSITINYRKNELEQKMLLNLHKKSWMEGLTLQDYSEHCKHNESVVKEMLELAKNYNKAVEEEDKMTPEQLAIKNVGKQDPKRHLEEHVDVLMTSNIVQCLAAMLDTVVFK
Chain of USP9X (Q93008 whole entry): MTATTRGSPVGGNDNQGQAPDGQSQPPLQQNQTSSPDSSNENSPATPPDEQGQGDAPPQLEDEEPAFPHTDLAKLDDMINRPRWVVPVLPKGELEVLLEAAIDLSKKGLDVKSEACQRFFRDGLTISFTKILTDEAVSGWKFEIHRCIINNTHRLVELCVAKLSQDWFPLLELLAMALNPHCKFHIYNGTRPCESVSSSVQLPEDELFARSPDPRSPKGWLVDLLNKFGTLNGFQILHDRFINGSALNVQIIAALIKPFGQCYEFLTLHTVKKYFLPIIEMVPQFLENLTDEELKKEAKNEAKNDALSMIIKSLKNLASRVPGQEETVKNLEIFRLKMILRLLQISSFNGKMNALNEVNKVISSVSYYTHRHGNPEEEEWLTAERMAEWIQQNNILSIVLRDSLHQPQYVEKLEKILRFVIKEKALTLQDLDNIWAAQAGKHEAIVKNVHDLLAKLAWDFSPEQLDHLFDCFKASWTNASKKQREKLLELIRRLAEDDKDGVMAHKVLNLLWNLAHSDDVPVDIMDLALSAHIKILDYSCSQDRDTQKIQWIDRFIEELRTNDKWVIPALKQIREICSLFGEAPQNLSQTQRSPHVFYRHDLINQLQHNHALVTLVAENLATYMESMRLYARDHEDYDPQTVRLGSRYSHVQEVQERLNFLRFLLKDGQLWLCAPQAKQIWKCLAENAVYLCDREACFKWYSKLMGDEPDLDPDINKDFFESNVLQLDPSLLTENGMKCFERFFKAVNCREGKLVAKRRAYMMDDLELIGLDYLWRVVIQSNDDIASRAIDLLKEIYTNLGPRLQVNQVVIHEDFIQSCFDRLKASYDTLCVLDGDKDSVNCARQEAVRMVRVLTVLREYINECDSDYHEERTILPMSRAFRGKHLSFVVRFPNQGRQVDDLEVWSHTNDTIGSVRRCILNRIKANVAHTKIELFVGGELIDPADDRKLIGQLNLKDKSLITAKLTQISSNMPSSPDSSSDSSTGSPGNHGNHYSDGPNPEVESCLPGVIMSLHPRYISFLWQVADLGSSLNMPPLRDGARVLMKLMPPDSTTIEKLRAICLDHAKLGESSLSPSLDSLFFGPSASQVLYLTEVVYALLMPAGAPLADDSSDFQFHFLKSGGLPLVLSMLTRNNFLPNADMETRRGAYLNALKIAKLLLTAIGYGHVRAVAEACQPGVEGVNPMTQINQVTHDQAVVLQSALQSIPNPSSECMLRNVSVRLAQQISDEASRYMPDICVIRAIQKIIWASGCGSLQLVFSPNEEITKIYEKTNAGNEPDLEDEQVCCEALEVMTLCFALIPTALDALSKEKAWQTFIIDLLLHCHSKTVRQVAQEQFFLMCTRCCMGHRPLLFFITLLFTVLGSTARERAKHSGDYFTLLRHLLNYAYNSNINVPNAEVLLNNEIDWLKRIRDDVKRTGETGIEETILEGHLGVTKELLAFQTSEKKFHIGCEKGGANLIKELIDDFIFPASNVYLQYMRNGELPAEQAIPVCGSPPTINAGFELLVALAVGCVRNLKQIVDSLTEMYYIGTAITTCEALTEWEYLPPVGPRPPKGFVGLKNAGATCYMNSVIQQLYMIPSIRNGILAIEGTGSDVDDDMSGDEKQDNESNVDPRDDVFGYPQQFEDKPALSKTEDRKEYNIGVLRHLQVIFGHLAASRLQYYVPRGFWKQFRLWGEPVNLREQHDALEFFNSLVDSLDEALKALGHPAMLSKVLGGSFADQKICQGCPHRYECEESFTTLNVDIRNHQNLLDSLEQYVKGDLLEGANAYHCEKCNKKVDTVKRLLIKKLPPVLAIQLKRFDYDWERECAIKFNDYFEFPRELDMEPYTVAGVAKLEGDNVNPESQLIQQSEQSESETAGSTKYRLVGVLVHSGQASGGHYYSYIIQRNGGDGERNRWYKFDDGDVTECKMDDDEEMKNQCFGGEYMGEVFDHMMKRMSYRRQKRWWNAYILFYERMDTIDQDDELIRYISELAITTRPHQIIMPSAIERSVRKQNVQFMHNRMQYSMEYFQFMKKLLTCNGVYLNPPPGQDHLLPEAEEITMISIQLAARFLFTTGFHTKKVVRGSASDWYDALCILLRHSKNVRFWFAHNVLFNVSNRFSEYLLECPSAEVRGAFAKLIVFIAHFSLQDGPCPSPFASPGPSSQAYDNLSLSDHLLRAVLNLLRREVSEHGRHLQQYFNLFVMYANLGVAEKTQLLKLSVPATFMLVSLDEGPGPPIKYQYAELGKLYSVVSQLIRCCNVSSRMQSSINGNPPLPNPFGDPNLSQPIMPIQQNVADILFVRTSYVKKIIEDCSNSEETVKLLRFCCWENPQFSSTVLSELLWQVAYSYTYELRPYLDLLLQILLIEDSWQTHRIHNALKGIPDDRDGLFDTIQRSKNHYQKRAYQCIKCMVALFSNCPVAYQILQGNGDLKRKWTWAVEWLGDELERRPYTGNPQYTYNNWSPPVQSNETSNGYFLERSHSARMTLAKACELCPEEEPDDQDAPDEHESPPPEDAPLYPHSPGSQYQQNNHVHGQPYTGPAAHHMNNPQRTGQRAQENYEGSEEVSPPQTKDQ
Chain of USP7 (Q93009 whole entry, looked up): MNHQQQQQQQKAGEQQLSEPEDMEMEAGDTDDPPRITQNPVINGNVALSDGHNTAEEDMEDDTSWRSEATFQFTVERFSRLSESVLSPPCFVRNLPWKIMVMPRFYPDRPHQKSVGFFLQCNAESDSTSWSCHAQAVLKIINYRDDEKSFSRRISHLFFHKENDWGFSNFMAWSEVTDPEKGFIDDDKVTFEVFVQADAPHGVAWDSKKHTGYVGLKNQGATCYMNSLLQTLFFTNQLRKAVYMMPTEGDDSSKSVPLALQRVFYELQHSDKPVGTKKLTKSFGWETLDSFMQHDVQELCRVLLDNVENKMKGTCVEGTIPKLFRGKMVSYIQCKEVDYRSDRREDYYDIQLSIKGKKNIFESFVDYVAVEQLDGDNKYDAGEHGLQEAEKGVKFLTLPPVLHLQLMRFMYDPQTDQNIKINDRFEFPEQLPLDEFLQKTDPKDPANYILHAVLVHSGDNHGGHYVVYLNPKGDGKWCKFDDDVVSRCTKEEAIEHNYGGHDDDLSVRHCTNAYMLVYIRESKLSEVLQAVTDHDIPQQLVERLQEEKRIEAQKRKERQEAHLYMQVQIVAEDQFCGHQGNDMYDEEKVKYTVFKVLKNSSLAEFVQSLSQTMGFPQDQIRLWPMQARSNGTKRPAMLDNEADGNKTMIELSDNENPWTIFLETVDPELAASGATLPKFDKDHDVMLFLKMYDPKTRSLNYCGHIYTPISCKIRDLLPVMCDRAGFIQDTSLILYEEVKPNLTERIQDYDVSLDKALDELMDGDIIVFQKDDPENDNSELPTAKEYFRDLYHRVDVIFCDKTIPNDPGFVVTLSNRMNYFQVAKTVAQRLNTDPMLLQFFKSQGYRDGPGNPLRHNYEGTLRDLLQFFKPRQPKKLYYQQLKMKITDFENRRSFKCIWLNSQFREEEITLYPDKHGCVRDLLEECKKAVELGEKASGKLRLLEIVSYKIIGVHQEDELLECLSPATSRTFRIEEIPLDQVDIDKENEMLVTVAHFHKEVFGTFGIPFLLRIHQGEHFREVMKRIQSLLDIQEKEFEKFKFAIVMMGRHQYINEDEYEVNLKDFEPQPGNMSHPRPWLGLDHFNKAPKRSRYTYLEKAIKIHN

Cc1ccc(CN(C)C(=O)CCl)o1
inactive: USP42 0.191 | USP46 -0.175 | USP47 0.0147 | USP48 -0.264 | USP5 0.245 | USP54 0.355 | USP7 -0.538 | USP8 -0.199 | USP9X -0.23 | UniProt O00487 -0.0611
